In PubChem BioAssay (NCI):
About 79,000 compounds went through this panel and 15% of them were active in at least one assay; those are over-represented in the sample as a whole. The source made the active and inactive calls. No stated cut-off is given here; in the data, active means growth inhibition above about 70%; inactive means the rest.

What was measured:
[1] = NCI Yeast Anticancer Drug Screen. Data for the rad50 strain (AID 155);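 further: 0% = growth of vehicle-only cultures of the same strain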; conditions: S. cerevisiae rad50 strain growth inhibition, stronger effect = higher value
Summary of the method: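 Compounds were tested on a yeast strain with an engineered DNA damage repair alteration; the reported value is growth inhibition normalised to vehicle treatment.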

[2] = NCI Yeast Anticancer Drug Screen. Data for the mec2-1 strain (AID 157); conditions: S. cerevisiae mec2-1 strain, stronger effect = higher value
Summary of the method: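 mec2-1 yeast strain, carrying an alteration in DNA damage repair or cell cycle control, was exposed to compounds; growth inhibition was measured relative to vehicle-treated controls.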

[3] = NCI Yeast Anticancer Drug Screen. Data for the sgs1 mgt1 strain (AID 161);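 further: 0% = growth of cultures given vehicle only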; conditions: S. cerevisiae sgs1 mgt1 strain, stronger effect = higher value
Summary of the method: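 Percent growth inhibition was derived by comparing compound-exposed mutant yeast with vehicle-exposed cultures. The strain carries alterations in DNA damage repair.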

[4] = NCI Yeast Anticancer Drug Screen. Data for the cln2 rad14 strain (AID 165);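 further: 0% = growth equal to vehicle treated cultures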; conditions: S. cerevisiae cln2 rad14 strain, stronger effect = higher value
Summary of the method: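 Yeast carrying cln2 and rad14 alterations (cell cycle control and DNA damage repair) were exposed to compounds. Growth inhibition was measured against vehicle-treated controls.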

[5] = NCI Yeast Anticancer Drug Screen. Data for the bub3 strain (AID 167); conditions: S. cerevisiae bub3 mutant strain, stronger effect = higher value
Summary of the method: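 Growth of a checkpoint-deficient yeast mutant is measured after compound exposure. Values represent inhibition relative to vehicle.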

[6] = NCI Yeast Anticancer Drug Screen. Data for the mlh1 rad18 strain (AID 175); conditions: S. cerevisiae mlh1 rad18 strain growth inhibition, stronger effect = higher value
Summary of the method: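 Growth inhibition of the yeast strain was measured after compound exposure and expressed relative to vehicle-treated controls. The strain carries defined defects in DNA damage repair.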

[7] = at 5.0 µM (retest, dose inferred, filed as 0.5)
[8] = at 50.0 µM (retest, dose inferred, filed as 5.0)

Measured: growth inhibition

C=CCO/N=C/c1cc(NC(=S)c2ccoc2C)ccc1Cl
active: [1]; [8] 86% | [1]; at 50.0 µM 83.9% | [2]; [8] 86% | [2]; at 50.0 µM 85.5% | [3]; [8] 85% | [3]; at 50.0 µM 83.2% | [4]; [8] 80% | [4]; at 50.0 µM 84.3% | [5]; [8] 90% | [5]; at 50.0 µM 80.4% | [6]; [8] 91% | [6]; at 50.0 µM 76.7%
inactive: [1]; [7] 13% | [2]; [7] 6% | [3]; [7] 1% | [4]; [7] -11% | [5]; [7] -4% | [6]; [7] 4%

CC/C(=C(/CC)c1ccc(O)cc1)c1ccc(O)cc1
inactive: [1]; [7] 16% | [2]; [7] 6% | [3]; [7] 5% | [4]; [7] 39% | [5]; [7] 22% | [5]; [8] 63% | [6]; [7] 13%
active: [1]; [8] 99% | [1]; at 50.0 µM 99% | [2]; [8] 99% | [2]; at 50.0 µM 98.8% | [3]; [8] 100% | [3]; at 50.0 µM 99.1% | [4]; [8] 99% | [4]; at 50.0 µM 98% | [5]; at 50.0 µM 99.5% | [6]; [8] 97% | [6]; at 50.0 µM 99.2%

C(=N\Nc1ccc2ccccc2n1)/c1ccccn1
inactive: [1]; [7] 49% | [2]; [7] 30% | [3]; [7] 46% | [4]; [7] 31% | [4]; [8] 63% | [5]; [7] 44% | [6]; [7] 50%
active: [1]; [8] 72% | [1]; at 50.0 µM 90.7% | [2]; [8] 78% | [2]; at 50.0 µM 92.6% | [3]; [8] 85% | [3]; at 50.0 µM 93.1% | [4]; at 50.0 µM 90.7% | [5]; [8] 81% | [5]; at 50.0 µM 92.3% | [6]; [8] 87% | [6]; at 50.0 µM 92.1%

Nc1cc(-c2ccccc2)ccc1O
inactive: [1]; [7] 5% | [1]; [8] 63% | [2]; [7] -2% | [3]; [7] 5% | [3]; [8] 37% | [4]; [7] -3% | [4]; [8] 6% | [5]; [7] 0% | [5]; [8] 29% | [6]; [7] 8%
active: [1]; at 50.0 µM 98.7% | [2]; [8] 80% | [2]; at 50.0 µM 97.9% | [3]; at 50.0 µM 93.6% | [4]; at 50.0 µM 79.1% | [5]; at 50.0 µM 99.1% | [6]; [8] 89% | [6]; at 50.0 µM 99.5%

CCOC(=O)COc1cc(-c2ccccc2F)nc2cc3c(cc12)OCO3
inactive: [1]; [7] 9% | [1]; [8] 24% | [1]; at 50.0 µM 14.7% | [2]; [7] 4% | [2]; [8] 6% | [2]; at 50.0 µM 15.1% | [3]; [7] -16% | [3]; [8] -9% | [3]; at 50.0 µM 47.2% | [4]; [7] 8% | [4]; [8] 15% | [4]; at 50.0 µM 23.6% | [5]; [7] -29% | [5]; [8] 36% | [5]; at 50.0 µM 65.8% | [6]; [7] 12% | [6]; [8] 26% | [6]; at 50.0 µM 17.6%

CCOc1ccc(Nc2nc3c(s2)C(=O)c2ccccc2C3=O)cc1
active: [1]; [7] 78% | [1]; [8] 99% | [1]; at 50.0 µM 90.7% | [2]; [7] 99% | [2]; [8] 99% | [2]; at 50.0 µM 92.1% | [3]; [7] 90% | [3]; [8] 99% | [3]; at 50.0 µM 92.7% | [4]; [8] 98% | [4]; at 50.0 µM 90.8% | [5]; [7] 98% | [5]; [8] 99% | [5]; at 50.0 µM 92.5% | [6]; [7] 89% | [6]; [8] 98% | [6]; at 50.0 µM 91.8%
inactive: [4]; [7] 58%

N#Cc1c2ccccc2nc2ccccc12
inactive: [1]; [7] 37% | [1]; [8] 45% | [2]; [7] 21% | [2]; [8] 19% | [2]; at 50.0 µM 16.9% | [3]; [7] -1% | [3]; [8] 37% | [3]; at 50.0 µM 30.1% | [4]; [7] 2% | [4]; [8] 3% | [4]; at 50.0 µM 19.6% | [5]; [7] 5% | [5]; [8] 12% | [5]; at 50.0 µM 28.4% | [6]; [7] 1% | [6]; [8] 17%
active: [1]; at 50.0 µM 85.9% | [6]; at 50.0 µM 74.2%

N#CC1c2ccccc2C=CN1C(=O)CCCl (stereo not given)
active: [5]; [8] 74% | [5]; at 50.0 µM 74.3%
inactive: [1]; [7] 7% | [1]; [8] 41% | [1]; at 50.0 µM 6.05% | [2]; [7] 2% | [2]; [8] 36% | [2]; at 50.0 µM 34.2% | [3]; [7] 11% | [3]; [8] 34% | [3]; at 50.0 µM 53.5% | [4]; [7] 8% | [4]; [8] 42% | [4]; at 50.0 µM 17.1% | [5]; [7] 15% | [6]; [7] -11% | [6]; [8] 38% | [6]; at 50.0 µM 29.1%

COC1CC(C)C(OC)c2cc(O)cc(c2O)NC(=O)/C(C)=C/C=C\C(C)C(OC(N)=O)/C(C)=C\C(C)C1OC (stereo not given)
active: [1]; [7] 94% | [1]; [8] 97% | [1]; at 50.0 µM 91.2% | [2]; [7] 95% | [2]; [8] 97% | [2]; at 50.0 µM 92.5% | [3]; [7] 97% | [3]; [8] 98% | [3]; at 50.0 µM 91.3% | [4]; [7] 88% | [4]; [8] 95% | [4]; at 50.0 µM 89.8% | [5]; [7] 97% | [5]; [8] 98% | [5]; at 50.0 µM 90.7% | [6]; [7] 96% | [6]; [8] 97% | [6]; at 50.0 µM 90%

c1csc(-c2[nH]nc3c2CCc2ccccc2-3)c1
inactive: [1]; [7] 19% | [2]; [7] -13% | [3]; [7] -2% | [4]; [7] -6% | [5]; [7] 18% | [6]; [7] -3%
active: [1]; [8] 97% | [1]; at 50.0 µM 98.3% | [2]; [8] 97% | [2]; at 50.0 µM 96.6% | [3]; [8] 98% | [3]; at 50.0 µM 97.6% | [4]; [8] 96% | [4]; at 50.0 µM 98.5% | [5]; [8] 98% | [5]; at 50.0 µM 97.1% | [6]; [8] 97% | [6]; at 50.0 µM 98.8%
